Bioassay records deposited in PubChem BioAssay by ICCB-Longwood Screening Facility, Harvard Medical School.
Most compounds without a hit are left out; they make up all but 1.4% or so of the library.
PV pol inh: poliovirus RdRp elongation inhibitors, primary screen, biochemical, fluorescence polarization, total intensity; Genome polyprotein (Poliovirus type 1 (strain Mahoney)), P03300; poliovirus polymerase elongation; active compounds read low; % elongation, % (compound at 16.7 µg/mL); 150,000 tested, 0.66% active; AID 588519, 2011; in the data active = % elongation below about 90%
Target sequence (P03300 1749-2209 limits assumed): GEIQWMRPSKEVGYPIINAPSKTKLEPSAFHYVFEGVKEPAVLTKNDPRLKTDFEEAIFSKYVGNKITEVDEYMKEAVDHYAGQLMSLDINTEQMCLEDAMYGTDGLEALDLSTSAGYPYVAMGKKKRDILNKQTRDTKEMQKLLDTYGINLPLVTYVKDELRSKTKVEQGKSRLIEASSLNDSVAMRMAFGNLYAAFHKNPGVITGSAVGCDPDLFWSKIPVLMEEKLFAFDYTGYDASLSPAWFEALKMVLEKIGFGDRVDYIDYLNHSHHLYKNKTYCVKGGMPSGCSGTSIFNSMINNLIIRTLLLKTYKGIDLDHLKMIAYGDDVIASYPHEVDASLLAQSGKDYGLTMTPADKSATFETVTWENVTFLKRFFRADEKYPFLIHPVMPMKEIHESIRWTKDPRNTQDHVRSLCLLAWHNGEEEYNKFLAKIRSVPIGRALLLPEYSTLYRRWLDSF
AID504770: growth inhibition of E. coli YBA685, primary screen, V. cholerae RctB inhibitors; z-score (concentration not given with the values); AID 504770, 2011; 130,000 tested, 0.27% active; E. coli YBA685 rctB-dependent plasmid, OD600 growth, 3 h; active compounds read low; in the data active = z-score below about -2, passing the limit was not always enough
MenB inh: M. tuberculosis MenB inhibitors, primary screen, biochemical, absorbance. 1,4-dihydroxy-2-naphthoyl-CoA synthase (Mycobacterium tuberculosis (strain ATCC 25618 / …. AID 540299, 2011. 100,000 tested, 0.43% active. inhibition, % (test concentration not listed). MenB enzyme assay, absorbance read-out; in the data active = inhibition above about 21%, passing the limit was not always enough
MbtI inh: MbtI salicylate synthase inhibitors, primary screen, biochemical, fluorescence intensity; purified MbtI enzyme, fluorescence intensity read-out; inhibition, % (concentration not given with the values); 100,000 tested, 0.89% active; in the data active = inhibition mostly above about 56%, no sharp cut-off; inactive = mostly below about 77%
Of the large screens only hits and unclear results are named; the others gave an inactive call; ! = a repeat was not active.

Clc1nc2ccc3nsnc3c2nc1Cl	PV pol inh 42
CC(C)Sc1nnc2oc3ccc(S(=O)(=O)N(C)C)cc3n12	PV pol inh 6.0
C=CCn1c(O)c(C=Nc2cccc(C)c2)c(=O)[nH]c1=S	none
CC1=CC(=O)C(N(C)C2CCS(=O)(=O)C2)=CC1=O (configuration not stated)	MbtI inh 100
CC1(C)CC(NC(=O)CCc2ccccc2)CC(C)(C)N1	MenB inh 38.8
CCN(CC)C(=O)c1c(NC(=O)c2ccco2)sc2c1CCCCC2	none
C=CCn1c(N)nc2c1c(=O)n(C)c(=O)n2C	MenB inh 49.4
N#CC(C#N)=NNc1ccccc1	AID504770 -3.6
Cc1cc(C(=O)COC(=O)c2ccc3c(c2)NC(=O)CS3)c(C)n1Cc1cccs1	none
CCCn1cnc2c1c(=O)[nH]c(=O)n2C	AID504770 -3.7 (no result: PV pol inh, MenB inh, MbtI inh)
Cc1ccccc1N1C(=O)Cc2ccccc2C1=O	PV pol inh 48.0
N#Cc1ccc(C(=O)N2CCCSC2=NCCc2ccccc2)cc1	none
COCCn1c(SC(C)C)nnc1-c1c[nH]c2ccccc12	none (no result: PV pol inh, MenB inh, MbtI inh)
CCOc1ccc(C2=C(C(=O)CC)Sc3nncn3N2C(=O)CC)cc1	PV pol inh 82 (no result: AID504770, MenB inh, MbtI inh)
CCN(CC)C1=NC(=O)C(CC(=O)Nc2cccc(C(=O)OCC(=O)N(C)C3(C#N)CCCCC3)c2)S1 (configuration not stated)	none
COC(=O)c1c(NC(=O)Cc2cccs2)sc2c1CCCC2	MenB inh 39.3
CC1(NS(C)(=O)=O)CC=CC1	MenB inh 29
O[N+]1=CC=CCC1=S.On1ccccc1=S.[Zn]	AID504770 -4
CC1CCc2cc(F)ccc2N1C(=O)C12CCC(c3nc(C#N)c(C#N)nc31)C2(C)C (configuration not stated)	none
COc1ccccc1OCC(=O)Nc1sc2c(c1C#N)CCCC2	none (no result: MbtI inh)
CCSc1ccccc1C(=O)NCCCn1ccnc1	MenB inh 39.8
CN(c1cccc(NC(=O)CN(c2ccccc2)S(C)(=O)=O)c1)S(C)(=O)=O	none
CC(C)(C)NC(=O)n1ccc(-c2ccc(-n3ccnc3)cc2)n1	none (no result: PV pol inh, MenB inh, MbtI inh)
Cc1ccc(NC(=S)C(C#N)C(N)=O)cc1Cl (configuration not stated)	MbtI inh 74
CC(C)c1ccc(-n2c(=O)[nH]c3ccccc3c2=O)cc1	PV pol inh 73.0
C=CCn1c(Cc2ccc(OC)c(Cl)c2)n[nH]c1=S	MbtI inh 91
O=C(/C=C/c1ccc2c(c1)OCO2)OCC(=O)N1CCOCC1	none
CCC1CCCCN1C(=O)CSc1ncccc1C(=O)O (configuration not stated)	none (no result: PV pol inh, MenB inh, MbtI inh)
CC(=O)Nc1ccc(C(=S)NCCCO)cc1	PV pol inh 77.0
Cc1[nH]c(=S)[nH]c1Cc1ccccc1	MbtI inh 96 (no result: PV pol inh)
Cc1cc(C)nc(SCC(=O)OCc2nnc(-c3ccccc3)o2)n1	none
Cc1ccccc1NC(=O)N1CCCC(c2nc(-c3ccc(F)cc3)no2)C1 (configuration not stated)	MenB inh 29.2
Fc1c(F)c(Oc2ccccc2)c(F)c(F)c1Oc1ccccc1	MenB inh 27
CCC(=O)C1=C(c2ccccc2)N(C(=O)CC)n2cnnc2S1	none
Cc1ccc(S(=O)(=O)N2CCC(C)CC2)cc1C(N)=O	none
Cc1ccn(S(=O)(=O)c2ccccc2)n1	none
Cc1ccc(NNC(=S)NC(=O)C2CC2)c(C)c1	MbtI inh 94.6
N#Cc1cc2c([nH]c1=S)CCCC2	MbtI inh 102
CCOc1cc(CNc2ccc(O)cc2)ccc1OCc1ccc(Cl)cc1	PV pol inh 80 (no result: AID504770, MenB inh, MbtI inh)
CC(=O)Nc1cc(C(=O)NCCN2CCN(c3ccccc3)CC2)ccc1S(=O)(=O)c1ccc(C)cc1	none
CCC(C)N1CCN(C2CCCCC2)CC1 (configuration not stated)	MenB inh 44.3
O=C(Cn1c(C(F)(F)F)nc2ccccc21)OCc1nnc(-c2ccc(Cl)cc2)o1	none
N#Cc1c(-c2ccccc2)noc1/C=C/NCc1ccccc1	none (no result: PV pol inh, MenB inh, MbtI inh)
COc1ccc(OC)c(C(=O)CSC#N)c1	none
Cc1ccc(C)n1-c1cccc(C(=O)O)c1	PV pol inh 34 (no result: MbtI inh)
CC(C)(C)/C(O)=C/c1nc2cc(Cl)ccc2oc1=O	none
Cc1ccc(C)c(N2N=C(C(=O)OCn3nnc4ccccc4c3=O)CCC2=O)c1	none
Cn1[nH]c(=O)c2ncccc2c1=O	none (no result: PV pol inh)
CSc1nc(NC(C)C)nc(N(C)C(N)=O)n1	none
Nc1nc(N)nc(-c2ccccc2)n1	none
N#Cc1ccc(CSc2nnnn2C2CC2)cc1	PV pol inh 35.0
CN(C)C1CCS(=O)(=O)C1 (configuration not stated)	none
CC(=O)n1c2ccccc2c2ccccc21	none (no result: PV pol inh, MenB inh, MbtI inh)
CC(C)N(CC(=O)c1cccs1)Cc1ccccc1	MbtI inh 100.2
Cc1ccc(CSc2nc(C(=O)O)ccc2C#N)cc1	none (no result: MbtI inh)
C=C(C)CNC(=S)Nc1cc(Cl)ccc1Sc1nncn1C	MbtI inh 79
CCc1cccc2c1=NC(=O)C=2c1c(C)[nH]n(-c2ccccc2)c1=O	MbtI inh 84.9
Cc1ccc(NC2=C(c3ccc(C(F)(F)F)cc3)C(=O)c3ccccc32)cc1C	PV pol inh 81.0 (no result: AID504770, MenB inh, MbtI inh)
O=C(O)c1cccc(S(=O)(=O)N2CCCCC2)c1	none
Cc1c2cnn(-c3ccccc3)c(=O)c2c(C)n1CCCC(=O)Nc1cccc(F)c1	PV pol inh 82.0 (no result: AID504770, MenB inh, MbtI inh)
CN1C(C(=O)NCc2ccccc2)=CC(c2ccco2)=NS1(=O)=O	none
O=C(Nc1ccccc1)c1ccccc1OCC(=O)N1CCCC1	AID504770 -2.95
CC(C)(C)c1ccc(C(=O)Nc2c(C(=O)c3ccc(F)cc3)oc3ccccc23)cc1	none (no result: AID504770, MenB inh, MbtI inh)
Cc1cc(C)c(C(=O)O)c(=O)[nH]1	none
Nc1nc(S(=O)(=O)c2ccccc2)c(Cl)s1	none (no result: MbtI inh)
CCS(=O)c1ccccc1C(=O)NCc1ccc(F)cc1 (configuration not stated)	MbtI inh 86
CCc1nc(Nc2ccc(F)c(Cl)c2)c2c3c(sc2n1)CCCC3	PV pol inh 85 (no result: AID504770, MenB inh, MbtI inh)
CCOC(=O)c1c(NC(=O)c2ccccc2C(=O)O)sc2c1CCCC2	none
O=C(COCc1nc2ccccc2s1)Nc1ccc(-c2nnc3n2CCCCC3)cc1	PV pol inh 89.0
COC(=O)c1cc(Br)c(O)c(Br)c1	none (no result: PV pol inh, MenB inh, MbtI inh)
O=C1NC(=S)NC(=O)C1C1CCCCC1	none
COc1ccc(C(=O)CSC#N)cc1OC	MenB inh 31.8 (no result: MbtI inh)
c1ccc(Nc2nc3c(ccc4ccccc43)s2)cc1	PV pol inh 83.0 (no result: MbtI inh)
COc1c(N2CCNC(C)C2)c(F)cc2c(=O)c(C(=O)O)cn(C3CC3)c12 (configuration not stated)	AID504770 -3.5
COc1ccc(CN2COc3ccc4c(oc(=O)c5ccccc54)c3C2)cc1OC	none (no result: AID504770, MenB inh, MbtI inh)
O=C(Nc1nc(CSc2nc3ccccc3s2)cs1)C1CC1	PV pol inh 83.0
CCOC(=O)CC(=O)c1ccccc1	MenB inh 34
N#CC(C(=O)c1ccco1)c1nc2ccccc2[nH]1 (configuration not stated)	MbtI inh 98
COc1ccc2c(c1)CCCN2Cn1nc(COc2ccccc2)n(C)c1=S	none (no result: MbtI inh)
CC1CC(=S)Nc2ccccc2S1 (configuration not stated)	none
Cc1ccc2c(c1)sc(=NC(=O)c1cccc(N3C(=O)CCC3=O)c1)n2C	none (no result: PV pol inh, MenB inh, MbtI inh)
Cc1nc2ccccc2n1S(=O)(=O)c1cccc(C(F)(F)F)c1	none
COc1cccc(OC(=O)CSc2nnc(-c3cccs3)o2)c1	PV pol inh 90.0 (no result: AID504770, MenB inh, MbtI inh)
COc1ccc2c(c1)Cc1sc(NC(=O)c3ccc(Cl)cc3)nc1-2	PV pol inh 88 (no result: AID504770, MenB inh, MbtI inh)
C=CCN1C(=O)c2ccc(C(=O)OCC(=O)c3cc(C)n(C)c3C)cc2C1=O	none
